For 87 compounds, inhibition results are on record in PubChem BioAssay AID1259398 (Fisher Drug Discovery Resource Center, 2018).

For orientation: inhibition means the relative decrease from the control value, in per cent.

Each structure is given as a SMILES string. Where “and” joins values, the source holds several entries; their conditions need not be identical. Equal entries are not always repeated. Out of some 290,000 compounds screened, about 230 (0.079%) were called active. Cut-off read from the data, not from the text of the source: active = inhibition above about 40%; inactive = the rest. Many of the other results were omitted from the sample, so actives are more common in it than they were. Some structures have more than one record in an assay (separate samples or runs), and their calls can disagree.

Chain of Cyclic GMP-AMP synthase (Homo sapiens) (Q8N884 whole entry, looked up): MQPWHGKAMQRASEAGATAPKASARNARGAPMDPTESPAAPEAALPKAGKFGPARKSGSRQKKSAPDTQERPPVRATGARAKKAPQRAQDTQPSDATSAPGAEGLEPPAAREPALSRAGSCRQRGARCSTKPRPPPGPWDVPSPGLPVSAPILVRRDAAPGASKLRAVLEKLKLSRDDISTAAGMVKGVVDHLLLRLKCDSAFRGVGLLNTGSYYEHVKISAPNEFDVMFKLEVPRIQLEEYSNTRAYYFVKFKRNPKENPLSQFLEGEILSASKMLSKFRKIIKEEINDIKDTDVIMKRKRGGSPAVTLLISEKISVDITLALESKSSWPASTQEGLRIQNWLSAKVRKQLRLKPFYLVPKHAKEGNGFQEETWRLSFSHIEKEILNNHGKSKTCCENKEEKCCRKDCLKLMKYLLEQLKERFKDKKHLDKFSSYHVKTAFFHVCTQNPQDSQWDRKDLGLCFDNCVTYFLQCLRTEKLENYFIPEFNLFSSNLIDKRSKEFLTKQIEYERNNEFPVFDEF

This experiment concerns the target Cyclic GMP-AMP synthase (Homo sapiens) (UniProt Q8N884). Description: Biochemical Kinase-Glo luminescence primary assay, human cyclic GMP-AMP synthase inhibition (AID 1259398).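 Note: 0% = vehicle reaction and 100% = reaction without DNA for no activity.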 Particulars: recombinant h-cGAS, ATP depletion, at 12.5 µM, stronger effect = higher value.
As for `Cc1ccc(S(=O)(=O)Oc2c(CO)cc(C)cc2CO)cc1`, the inhibition is -8.05% (inactive).

In the case of `Cc1cccc(Cn2cccc2CN(Cc2ccc(F)cc2)C2CCCCC2)c1`, the inhibition was -1.66% (inactive). With `C(=C\c1ccccc1)/CSc1nnc2c(n1)[nH]c1ccccc12`, the inhibition is -6.1% (inactive).

With `Cc1ccc(CN(Cc2nc3cc(C)ccc3o2)C(=O)CC(C)C)cc1`, the inhibition is -3.11% (inactive). Under `CCOC(=O)C1(C)CCCN1C(=O)c1cc(C)on1` (configuration not stated) stands -5.23% (inactive); under `O=C(NCCc1ccccc1)c1cc(NC(=O)C(c2ccccc2)c2ccccc2)ccc1N1CCCCC1`, -3.47% (inactive). As to `CC(C(=O)N1CCCCCC1)N1CCCC(C(=O)Nc2ccccc2)C1` (configuration not stated), the inhibition was -13.6% (inactive). For the compound `O=C(CCC1CCN(C(=O)c2cccc(-n3cccn3)c2)CC1)Nc1ccccc1`, the inhibition was -9.6% (inactive). Consider `CS(=O)(=O)c1ccc(-c2ccc(NS(=O)(=O)c3cccs3)cc2)nn1`, for which the inhibition is -9.35% (inactive). For `N#Cc1cccc(COc2ccc(NC(=O)NCCO)cc2Cl)c1`, the inhibition was 0.266% (inactive).

For `CC(=O)Nc1ccccc1OS(=O)(=O)c1ccc(Br)cc1`, the inhibition is 0.158% (inactive) and 5.4% (inactive). Regarding `Cc1ccc(NC(=O)C2C(C=C(Cl)Cl)C2(C)C)cc1` (configuration not stated), the inhibition was -4.28% (inactive). In the case of `Cc1cccc(-n2ccc3nc(N4CCCCC4)ncc3c2=O)c1`, the inhibition was -4.1% (inactive).

For `COc1cc(=O)n(-c2ccccc2C)nc1C(=O)NC(c1ccccc1)c1ccccc1`, the inhibition is -0.757% (inactive). As to `CCn1nc(C(=O)O)c2c1CCC(N(C)CCn1ccnc1C)C2` (configuration not stated), the inhibition is -7.94% (inactive).

For `C=CCNCc1cnc(S(=O)(=O)Cc2ccc(F)cc2)n1C(C)C`, the inhibition is -5.49% (inactive). Turning to `CCOC(=NCc1ccccc1)NC(=O)c1cccc(C(F)(F)F)c1`, the inhibition was -4.46% (inactive). As for `CCOC(=O)c1sc(NC(=O)CCCl)c(C(=O)OCC)c1C`, the inhibition is -5.41% (inactive).

Consider `COc1ccc2cnn(-c3cccc(Cl)c3)c(=O)c2c1OC`, for which the inhibition was -0.243% (inactive). Under `Cc1c(C(=O)N2CCc3[nH]nc(-c4ccccc4)c3C2)[nH]c2c(F)cccc12` stands -6.74% (inactive); under `CCN1C(=O)N(Cc2cccc(OC)c2)C(=O)C12CCN(Cc1cn[nH]c1-c1ccc(F)cc1)CC2`, 11% (inactive). In the case of `CC(=O)c1[nH]c(C)c(C(=O)N2CCCCC2CCc2ccccn2)c1C` (configuration not stated), the inhibition was -5.8% (inactive). For `CC1CC(=O)C2C=Nc3ccccc3N=C2C1` (configuration not stated) the value was -2.79% (inactive); for `COCCNC(=O)Cn1nc2c(c1NC(=O)c1cc(OC)cc(OC)c1)CSC2`, -4.38% (inactive). As to `O=C(c1cc(Cl)c2nc3ccccn3c(=O)c2c1)c1cc(F)ccc1O`, the inhibition is -5.02% (inactive). Consider `Cc1ccc(CSc2nc(=O)n(CCO)c3c2CCC3)cc1`, for which the inhibition is -6.25% (inactive).

For the compound `C=CC(=O)Nc1ccc2ncnc(Nc3ccc(OCc4cccc(F)c4)c(Cl)c3)c2c1`, the inhibition was 43.2% (active). For `C=CCCC(O)CN(Cc1c(CC)nn(-c2ccccc2)c1Oc1cccc(OC)c1)CC1CC1` (configuration not stated) the value was -5.62% (inactive). Take `COc1cn(CC(=O)NCc2ccc3c(c2)OCO3)c(CSc2ncccn2)cc1=O`: the inhibition was -5.34% (inactive). For `CCn1ncc(C(=O)N2CC[C@@H]3CN(S(C)(=O)=O)[C@@H]3C2)c1C` the value was -7.55% (inactive); for `O=C(CCNC(=O)C1CC2(CCNCC2)CN1)Nc1nccs1` (configuration not stated), -7.06% (inactive).

Take `Cc1cc(C(=O)O)ccc1S(=O)(=O)N(C)c1cc(F)ccc1F`: the inhibition is -8.29% (inactive). `CCOC(=O)c1[nH]c(C)c(C(=O)C(C)N(CCOC)C(=O)Nc2c(C)cccc2C)c1C` (configuration not stated): the inhibition is -3.12% (inactive). For `CCOC(=O)c1cc(-c2ccccc2)sc1NC(=O)CC1CCCC1` the value was -6.75% (inactive); for `O=C(NC1CCN(c2ccccc2C(=O)NCc2cccc(C(F)(F)F)c2)CC1)c1ccccc1F`, -3.47% (inactive); for `C[N+](C)(CCCCCC[N+](C)(C)CCCN1C(=O)c2cccc3cccc(c23)C1=O)CCCN1C(=O)c2cccc3cccc(c23)C1=O`, 90.3% (active). With `COc1cc(C(=O)Nc2oc3ccccc3c(=O)c2-c2ccccc2)cc(OC)c1OC`, the inhibition is -4.49% (inactive). Regarding `CCOC(=O)c1ccc(NC(=O)Cn2c(-c3nnc(C(C)C)o3)cc3ccccc32)cc1`, the inhibition is -1.71% (inactive).

For `Cc1nn(C)c2ncc(C(=O)NCCn3cnnc3C(C)C)cc12`, the inhibition was 1.28% (inactive). For `Cc1cc(=O)n(-c2ccc(S(=O)(=O)O)cc2C)[nH]1`, the inhibition was -8.43% (inactive). Under `CCc1ccc(C2C(C#N)C(=N)SC(=N)C2C#N)cc1` (configuration not stated) stands -0.735% (inactive); under `Cc1[nH]c(/C=C2\C(=O)Nc3ccc(S(=O)(=O)Cc4c(Cl)cccc4Cl)cc32)c(C)c1C(=O)N1CCC[C@@H]1CN1CCCC1`, 63.1% (active). As for `CS(=O)(=O)c1cccc2sc(Cl)nc12`, the inhibition is -7.81% (inactive). `O=C(Cc1csc(SCC(=O)c2ccccc2)n1)NCCC1=CCCCC1`: the inhibition is 7.3% (inactive). As for `O=C1c2cccc3cccc(c23)C(=O)N1CCCCCc1n[nH]c(=S)o1`, the inhibition was -2.3% (inactive). For the compound `CS(=O)(=O)c1ccc(Oc2ccc3sc(=O)oc3c2)c([N+](=O)[O-])c1`, the inhibition is -8.14% (inactive).

For the compound `NC(=O)COc1ccc(C(=O)N2CCCC2CCc2ccccc2)cc1` (configuration not stated), the inhibition is -3.77% (inactive).

With `COc1cc2c(cc1OC)C(C(C)NS(=O)(=O)c1ccccc1)N(Cc1ccccc1F)CC2` (configuration not stated), the inhibition is -1.82% (inactive).

In the case of `Cc1cc(C(=O)N2CCC(N(C)C)C2)ccc1NC(=O)c1ccco1` (configuration not stated), the inhibition was -11.4% (inactive). For `O=C(NCCc1ccco1)c1ccc2c(c1)OCO2`, the inhibition is 1.62% (inactive).

With `O=C(NC(Cc1ccccc1)C(=O)Nc1nnc(-c2cccc(Cl)c2)s1)c1cccc(C(F)(F)F)c1` (configuration not stated), the inhibition is -8.87% (inactive).

For the compound `COC[C@@H]1CCCN1C(=O)c1ccc(-n2nc(-c3cccc(Cl)c3)cc2N)cc1`, the inhibition is 2.07% (inactive). Take `COc1ccc(NS(=O)(=O)c2cc(C(=O)Nc3ccc(C)cc3)ccc2C)cc1`: the inhibition was -2.65% (inactive). Under `COc1cccc(C2Nc3ccccc3N=C3CC(C)(C)CC(=O)C32)c1OC` (configuration not stated) stands -3.94% (inactive); under `O=C(O)CSc1nnc(CCc2ccccc2)n1-c1cccnc1`, -3.94% (inactive); under `CC(=O)CC1(O)C(=O)Nc2ccc(I)cc21` (configuration not stated), 2.23% (inactive).

Take `CCc1cnc2c(c1SCc1cccc(C(F)(F)F)c1)c(=O)n(C)c(=O)n2C`: the inhibition is -9.29% (inactive). For the compound `CC(C)CC(CNc1ccc(S(=O)(=O)N2CCCCC2)cc1[N+](=O)[O-])N1CCOCC1` (configuration not stated), the inhibition is -5.16% (inactive). Consider `CCOc1cc(Br)cc(/C=N\Nc2nc(N3CCCCC3)nc(N3CCCCC3)n2)c1O`, for which the inhibition is -5.11% (inactive). Regarding `CCOc1cccc(-c2ccc(Nc3ccc(OC)cc3C)nc2)c1`, the inhibition is -0.0439% (inactive).

Turning to `COc1cc(C(=O)n2nc(C)c(Sc3ccccc3[N+](=O)[O-])c2C)cc(OC)c1OC`, the inhibition is -6.71% (inactive). Consider `Cc1n[nH]c(=O)c2c(NC(=O)CSc3nnc(C)n3C3CC3)oc(C)c12`, for which the inhibition is -6.69% (inactive). On to `N#CC(=C1NS(=O)(=O)c2ccccc21)c1nc2ccccc2n1Cc1ccccc1`, for which the inhibition was -6.01% (inactive). Consider `Cc1csc(C2CCN(S(=O)(=O)c3ccc(F)cc3Cl)CC2)n1`, for which the inhibition was -7.52% (inactive).

In the case of `COCC(=O)Nc1ccccc1C(=O)N1CC(C)CC(C)C1` (configuration not stated), the inhibition was -11.9% (inactive). For `CC(=O)c1cccc(N2C(=O)C3C4C=CC(C5CC45)C3C2=O)c1` (configuration not stated) the value was -3.94% (inactive); for `O=C(C=Cc1ccc(Br)o1)NC1CCCCCC1`, -5.99% (inactive). With `Cc1cc(C)n(CC(=O)N2CC[C@@H]3CN(S(C)(=O)=O)[C@@H]3C2)n1`, the inhibition was 66.4% (active). `CCOc1ccc(N2CCN(C(=O)CCc3ccccc3)C(C)C2=O)cc1` (configuration not stated): the inhibition was -2.37% (inactive). `CN(CCCOc1ccccc1Cl)C(=O)C1(N)CC1`: the inhibition was -6.84% (inactive). Turning to `COC(=O)c1c(C)[nH]c(C(=O)N2CCCC2c2ccc(OC)cc2)c1C` (configuration not stated), the inhibition is -3.09% (inactive). For `COCc1c(Br)c(C)nc(OCC(=O)N/N=C\c2cc(I)c(OCc3ccccc3Cl)c(OC)c2)c1C#N`, the inhibition was -3.7% (inactive). With `NC(=O)C1CCCN1C(=O)NC(=O)CSc1ccccc1Cl` (configuration not stated), the inhibition is 20.8% (inactive).

For `CS(=O)(=O)N1CCC(C(=O)NCc2cc(-c3ccc4c(c3)OCCO4)on2)CC1`, the inhibition was -5.92% (inactive). For `Cc1csc(=O)n1CCC(=O)Nc1ccc(S(=O)(=O)N(C)C(C)C)cc1` the value was 7.25% (inactive). Turning to `CN1C(=O)[C@]2(C)[C@H](c3ccccc31)[C@@H](C(N)=O)CN2C(=O)CC(C)(C)C`, the inhibition was -2.6% (inactive).

Consider `COc1ccc(-c2nnc(SCC(=O)N/N=C\c3ccccn3)n2-c2ccccc2)cc1OC`, for which the inhibition was 1.79% (inactive). With `CS(=O)(=O)N1CCCC(NCc2ccc(-c3ccc(C(F)(F)F)cc3)o2)C1` (configuration not stated), the inhibition was -7.61% (inactive).

In the case of `Nc1cc(-c2cccc(Cl)c2)nn1-c1ccc(C(=O)N2CCOCC2)cc1`, the inhibition was -3.59% (inactive). For `Fc1cc(F)cc(-c2cncc(COc3ccc(F)cc3F)c2)c1` the value was 1.15% (inactive); for `COc1ccc(CCN(Cc2ccc(C)s2)C(=O)CN(CC2CCCO2)S(=O)(=O)c2c(C)cc(C)cc2C)cc1OC` (configuration not stated), -7.86% (inactive). As to `CC(NCc1ccccc1Cn1cccn1)C(=O)NC1CCCC1` (configuration not stated), the inhibition is -4.67% (inactive).

Regarding `CC(C)Nc1ccc(C(=O)N[C@H](C)C(C)(C)C)cn1`, the inhibition is -9.34% (inactive). With `Cc1c(C(=O)N2CCC(Cc3ccccc3)CC2)cnc2c(-c3cccc(C(F)(F)F)c3)cnn12`, the inhibition was -4.43% (inactive). For `O=S1(=O)N=C(Nc2ccccc2Cl)c2ccccc21` the value was -4.92% (inactive).

For the compound `Nc1cc(-c2cccc(C(F)(F)F)c2)nn1-c1ccc(C(=O)NCc2ccc3c(c2)OCO3)cc1`, the inhibition was -5.72% (inactive). Take `Oc1c(Cl)cc(Cl)c(Cl)c1Cc1c(O)c(Cl)cc(Cl)c1Cl`: the inhibition is 84.9% (active) and 0.133% (inactive).
